Reference: PubChem BioAssay (NCI)
About 83,000 compounds went through this panel and 20% of them were active in at least one assay; those are over-represented in the sample as a whole.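 Assay: single dose, 48 h. Readout: percent growth (0 = no net growth; negative = cell death). Active: <10.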 Active and inactive are the calls of the source.

Test system: CAKI-1 renal
Test: NCI-60 one-dose screen, 48 h (100 = growth as untreated, 0 = no growth, -100 = all killed)
Settings: 10 µM unless noted

SMILES | growth
C=C(C)[C@@H]1CC[C@]2(C(=O)N3CCCNCC3)CC[C@]3(C)[C@H](CC[C@@H]4[C@@]5(C)CCC(=O)C(C)(C)[C@@H]5CC[C@]43C)[C@@H]12 | 67.8% (inactive)
Cn1c(=O)c2c(ncn2CCC(=O)Nc2ccc(F)cc2)n(C)c1=O | 92.9% (inactive)
COc1ccc(-c2cc(-c3c(C)oc4cc5occc5c(OC)c4c3=O)nc(N)c2C#N)cc1OC | 38.9% (inactive)
COc1cc(NC(C)CN(CC(C)C)C(C)C)c2ncccc2c1 (stereo not given) | 98.6% (inactive)
COc1ccc(/C=C/C(=O)NCC(C)O)cc1 (stereo not given) | 95.8% (inactive)
Cc1c(C)c2c(c(C)c1NC(=O)CCCCCCC(=O)O)CCC(C)(CCCC(C)CCCC(C)CCCC(C)C)O2 (stereo not given) | 100% (inactive)
CN(C)c1ccc(N=C2C=CC(=O)C=C2)cc1 | 81% (inactive)
Fc1ccc(NCc2nnc(-c3ccc(Cl)cc3)o2)cc1 | 69.8% (inactive)
COc1ccc(OCC(CO)N2CCN(c3ccccc3)CC2)cc1 (stereo not given) | 90.6% (inactive)
CCCCC(=O)OC1CCCCC1C (stereo not given) | 94.9% (inactive)
COc1ccc(CCN2C(=O)C(C)(C)SC2=S)cc1OC | 88.1% (inactive)
Cc1nnc2nc(N)[nH]n2c1=O | 111% (inactive)
COc1cccc(-c2nn(-c3ccccc3)cc2-c2ccnc(NCCNS(=O)(=O)c3cccc(F)c3)c2)c1 | 35.9% (inactive)
Cc1cc(Cl)c2c(N(C)C)cccc2n1 | 99.9% (inactive)
COc1ccccc1-n1cnc(N)c1C(=O)c1cc(OC)c(OC)c(OC)c1 | 39.8% (inactive)
